Reference: ChEMBL document CHEMBL3988442, “University of Dundee, Small-Polar-MMV Screening Library” (2021)
The whole screen tested about 67,000 compounds, of which about 300 (0.45%) showed an effect of 50% or more. Shown is part of a subset that was picked to be rich in strong results.

The molecules below were run against Polyketide synthase Pks13 (Mycobacterium tuberculosis (strain ATCC 25618 / H37Rv)) (UniProt I6X8D2) (assay: Mycobacterium tuberculosis Polyketide synthase 13 Thioesterase (PKS13)). Settings: 30 µM.
Format: functional
Set-up: scale not given: in the data most compounds retested in dose-response had high values

Chain of Polyketide synthase Pks13 (Mycobacterium tuberculosis (strain ATCC 25618 / H37Rv)) (I6X8D2 whole entry): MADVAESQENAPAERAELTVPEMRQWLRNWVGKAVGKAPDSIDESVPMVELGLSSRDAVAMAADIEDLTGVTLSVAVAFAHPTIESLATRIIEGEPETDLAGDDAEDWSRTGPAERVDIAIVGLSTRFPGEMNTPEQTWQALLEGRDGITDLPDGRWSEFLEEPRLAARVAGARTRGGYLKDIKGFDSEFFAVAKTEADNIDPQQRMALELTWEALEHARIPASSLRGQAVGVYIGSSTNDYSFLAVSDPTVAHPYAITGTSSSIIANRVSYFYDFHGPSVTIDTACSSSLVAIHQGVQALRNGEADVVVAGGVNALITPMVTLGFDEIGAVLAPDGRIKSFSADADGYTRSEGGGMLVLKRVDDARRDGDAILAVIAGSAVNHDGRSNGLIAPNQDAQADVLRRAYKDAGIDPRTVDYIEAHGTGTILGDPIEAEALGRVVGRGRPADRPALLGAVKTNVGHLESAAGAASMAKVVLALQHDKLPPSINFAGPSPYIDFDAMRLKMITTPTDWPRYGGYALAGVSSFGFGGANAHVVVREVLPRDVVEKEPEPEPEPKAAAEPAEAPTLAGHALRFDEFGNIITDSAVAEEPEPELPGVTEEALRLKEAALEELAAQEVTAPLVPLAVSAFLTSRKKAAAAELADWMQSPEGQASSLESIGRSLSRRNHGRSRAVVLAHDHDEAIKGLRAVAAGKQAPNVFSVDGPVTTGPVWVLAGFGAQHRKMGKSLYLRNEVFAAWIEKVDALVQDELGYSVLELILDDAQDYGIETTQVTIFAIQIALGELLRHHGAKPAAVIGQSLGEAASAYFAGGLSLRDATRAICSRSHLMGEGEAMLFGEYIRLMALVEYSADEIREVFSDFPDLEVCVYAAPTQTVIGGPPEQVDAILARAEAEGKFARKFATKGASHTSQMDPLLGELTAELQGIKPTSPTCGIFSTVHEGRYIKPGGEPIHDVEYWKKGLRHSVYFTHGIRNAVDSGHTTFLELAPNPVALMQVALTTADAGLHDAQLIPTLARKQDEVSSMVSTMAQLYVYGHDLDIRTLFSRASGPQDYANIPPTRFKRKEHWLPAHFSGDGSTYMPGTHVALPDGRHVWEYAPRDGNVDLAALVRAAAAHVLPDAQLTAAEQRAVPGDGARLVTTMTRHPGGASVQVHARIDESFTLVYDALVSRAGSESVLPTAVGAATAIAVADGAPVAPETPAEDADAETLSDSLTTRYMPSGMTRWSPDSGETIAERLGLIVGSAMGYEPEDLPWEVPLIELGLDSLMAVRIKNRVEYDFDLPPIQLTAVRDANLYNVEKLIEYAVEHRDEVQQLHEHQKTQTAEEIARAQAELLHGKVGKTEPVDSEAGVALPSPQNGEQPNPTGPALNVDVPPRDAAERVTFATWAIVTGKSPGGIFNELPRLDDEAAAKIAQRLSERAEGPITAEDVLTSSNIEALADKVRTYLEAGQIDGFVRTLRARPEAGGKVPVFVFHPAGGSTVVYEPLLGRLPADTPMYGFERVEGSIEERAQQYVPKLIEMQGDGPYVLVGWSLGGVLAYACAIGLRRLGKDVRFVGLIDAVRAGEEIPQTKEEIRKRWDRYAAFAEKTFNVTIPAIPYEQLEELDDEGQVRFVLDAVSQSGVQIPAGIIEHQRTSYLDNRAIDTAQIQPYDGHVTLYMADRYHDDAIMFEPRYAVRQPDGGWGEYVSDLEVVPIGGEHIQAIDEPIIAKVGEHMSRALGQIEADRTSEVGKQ

Structure (SMILES)	Percent Effect
Cc1cnn(CC2CN(Cc3nnc(C4CC4)o3)CCO2)c1 (stereo not given)	-7.17%
CN(C)c1nccc(-c2c[nH][nH]c2=O)n1	51.4%
NC(=O)COc1ccc(CN2CC[C@@]3(O)CCCC[C@H]3C2)cc1Cl	-1.23%
O=C1CC(c2ccc(F)c(F)c2)c2snc(C(=O)O)c2N1 (stereo not given)	68.8%
Cc1ccc(C(=O)N2CCC3(CC2)c2ccccc2[C@@H](N)[C@@H]3O)c(=O)[nH]1	70%
COCCN(C)C[C@@H]1CCC[C@@H]2CN(c3ncccn3)C[C@@H]21	-50.6%
COc1ccc(CN2C[C@H](OCC3CCOCC3)[C@H]3COC[C@H]32)cc1	-3.35%
CCC1(C)Cc2ccccc2-c2nc(NCCCO)nc(O)c21 (stereo not given)	37.9%
Cc1nc2c(Nc3ccc(C#N)cc3)nc(N)nc2n1C	18.1%
Cc1nc(CN(C)C(=O)NC(C)c2ccc3c(c2)OCCO3)cs1 (stereo not given)	58%
O=C1C[C@H]2[C@H](CCN2C(=O)c2cc[nH]n2)N1Cc1cccnc1	-24.8%
COc1cccc(-c2cc(NCCN(C)C)nc3[nH]ccc23)n1	7.82%
O=C(CC1CCCC1)N1C[C@H](OCc2ccncc2)[C@H]2OCCC[C@H]21	-0.106%
O=C(C1CCOCC1)N1C[C@H](OCc2cccnc2)[C@H]2COC[C@H]21	-10.6%
CC(C)=CCN1C[C@H]2CC[C@@H]1CN(S(=O)(=O)c1cccnc1)C2	7.63%
Cc1cccc(-c2ccc(C(=O)NCCN(C)C3CC3)c(=O)[nH]2)c1	-29.9%
CN(C)C(=O)c1nc(-c2ccc(S(C)(=O)=O)cc2)c2ccccn12	48.7%
CC(=O)c1ccc(N2CCCC(CO)(CCOc3ccccc3)C2)nc1 (stereo not given)	15.6%
Cc1nc(-c2ccc(Cl)s2)sc1C(=O)N(C)CC(N)=O	88.9%
CCOCCC(=O)N1C[C@H]2CC[C@@H]1CN(c1ncccn1)C2	-26.3%
Cn1nccc1CCC(=O)N1CCC(c2cnccn2)CC1	-6.75%
Cc1ccc(C)c(OC2CCN(C(=O)NCC(=O)N3CCCC3)CC2)c1	-7.72%
CC(NC(=O)COCC(F)(F)F)c1nnc2n1CCCCC2 (stereo not given)	-15.5%
CNC(=O)N1CC[C@@H]2CN(Cc3cccc(OC)c3)S(=O)(=O)[C@@H]2CC1	-16.2%
Cn1cncc1-c1nnc([C@H]2CCN(CC(C)(C)C)C2)o1	25.7%
Cc1csc(CCNCc2cnc3c(c2)c(C)nn3C)n1	-13.2%
CN(Cc1cncnc1)[C@@H]1CN(Cc2ccco2)C[C@@H]2CCCO[C@@H]21	-4.7%
Cn1ccc(C(=O)NC2CCN(c3ncccn3)CC2)cc1=O	71.3%
CC(C)CN1C[C@@H]2C(=O)N(C)C3(CCN(C(=O)C(C)C)CC3)[C@@H]2C1	-25.7%
CSc1ccc2cc(CN(C)CCCN(C)C)c(=O)[nH]c2c1	6.22%
